Compound activity (PubChem)
Compounds with a hit are over-represented: about 21% of the library has one in this group of screens.
Cycloheximide cs – Cycloheximide Counterscreen for Small Molecule Inhibitors of Shiga Toxin | cell reporter, cycloheximide protein synthesis inhibition counterscreen | max response, % | 12% of 300,000 active | AID 2314, 2010; in the data active = max response mostly above about 13%, no sharp cut-off; inactive = mostly below about 14%; note: read at 38.3 µM for the half of the compounds with a filed dose; 0% is about no effect
Pf growth 96h – Primary qHTS for delayed death inhibitors of the malarial parasite plastid, 96 hour incubation; Potency, µM (top dose mostly 28.7 µM), without a hit: at the top dose activity change, negative = inhibition, actives largely listed as inhibitors; P. falciparum luciferase reporter growth, 96 h; 6.9% of 320,000 active; note: potency is the fitted concentration of half-maximal effect; % is set by controls: 0 for no effect and ±100 for the full control effect
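P. falciparum expressing integrated firefly luciferase grown in erythrocytes (2% hematocrit, 0.05% parasitemia final) with compounds for 96 hours at 37 C, 5% CO2. Growth inhibition read as loss of luminescence after adding luciferase detection reagent.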
HCMV inh – qHTS Assay for inhibitors of the human cytomegalovirus (HCMV); activity change, negative = inhibition, % at 57.5 µM; HFF cells, HCMV-luciferase reporter, 72 h; active compounds read low; 4.5% of 410,000 active; in the data active = activity change below about -60%; inconclusive = no clear call, values can overlap the other calls; inactive = above about -39%; note: % is set by controls: 0 for no effect and ±100 for the full control effect
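After 16 h attachment at 37C, HFF cells received test compound and HCMV-luciferase (1 PFU/cell); reporter luminescence read 72 h later, data normalized against buffer-only and known inhibitor Salinomycin.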
Shiga toxin inh – A qHTS for Small Molecule Inhibitors of Shiga Toxin; 9.2% of 290,000 active; inhibition, % at 38.7 µM; Vero cells, Shiga toxin protein synthesis inhibition reporter; in the data active = inhibition mostly above about 28%, no sharp cut-off; inactive = mostly below about 43%; note: 0% is about no effect
Pf growth 48h – Primary qHTS for delayed death inhibitors of the malarial parasite plastid, 48 hour incubation; P. falciparum luciferase growth in erythrocytes, 48 h; Potency, µM (doses to about 28.7 µM), inactives show at the highest dose activity change, negative = inhibition, hits mostly inhibitors; 5.9% of 310,000 active; AID 504832, 2011; note: potency is the fitted concentration of half-maximal effect; % is set by controls: 0 for no effect and ±100 for the full control effect
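Luminescence readout; reporter = integrated firefly luciferase in P. falciparum. RBC culture at 2% hematocrit, 0.1% parasitemia final, 37 C/5% CO2; decreased signal taken as growth inhibition.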
HCV inhibitor – qHTS Assay for Inhibitors of Hepatitis C Virus (HCV). 3.4% of 340,000 active. AID 651820, 2012. Potency, µM (top dose mostly 41.8 µM), for inactives: top-dose activity change, negative = inhibition, hits mostly inhibitors. Huh7.5.1 HCVcc-Cre infection, luciferase reporter, 44 h; note: potency is the fitted concentration of half-maximal effect; % is set by controls: 0 for no effect and ±100 for the full control effect
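A cell-based infection assay in which seeded cells (1,000 per well) receive test compound after 4 h, are inoculated with HCVcc-Cre at approximately 0.5 moi, and are incubated 44 h before luminescence detection.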
Starred values were filed as active, the others as inactive; ? = inconclusive; / = no result shown; [ ] = another dose, or the depositor's remark. Unless noted, calls come from the whole dose curve; as a rule, active = well fitted inhibition curve with a large enough effect; inconclusive = small, poorly fitted or top-dose-only effect, or another doubt; inactive = no such curve, though single readings can be large or run the other way.

SMILES | Cycloheximide cs | Pf growth 96h | HCMV inh | Shiga toxin inh | Pf growth 48h | HCV inhibitor
c1ccc(-c2[nH]ncc2-c2ccnc3ccccc23)nc1 | -6 | / | / | -6 | / | /
O=[N+]([O-])c1ccc(NC(=S)NCc2ccc(F)cc2)cc1 | 2 | 4.1µM* | -99* | 1 | ? | ?
CCOc1ccccc1NC(=O)c1cc(S(=O)(=O)N2CCOCC2)cn1C | / | / | -15 | / | / | /
O=C(Nc1ccc2c(c1)C(=O)OC2)c1ccc(F)cc1F | 27* | 97% | 3 | 35* | 56% | -12%
COc1ccc2nc(NC(=O)Cn3cnc4c(=O)n(C)c(=O)n(C)c43)sc2c1 | -3 | ? | 52 | 13 | 17% | 12%
Cc1cc(OCc2nc(-c3cccnc3)no2)c(C)cc1Br | -3 | -33% | -16 | 7 | 23% | -1%
CC(=O)Nc1cccc(Oc2nc(-c3ccccn3)nc3ccccc23)c1 | 15* | ? | -61* | 36 | ? | ?
CCOC(=O)c1c(C)sc(-c2c(-c3ccc4c(c3)OCCO4)[nH]c3c2c(=O)[nH]c(=O)n3C)c1O | / | / | 62 | / | / | /
COc1ccc(OCCN(C)CC(=O)Nc2c(C)cccc2C)cc1 | -3 | 3% | 28 | -15 | -12%[0.00184 µM] | -26%
Cc1nn(Cc2cccc(C(=O)NC34CC5CC(CC(C5)C3)C4)c2)c(C)c1Br | 4 | 8.3µM* | -39 | 16 | 15µM* | 14µM*
O=C(Nc1ccccc1)C1=C(c2ccccc2)S(=O)(=O)CCS1(=O)=O | 23* | ? | -93* | 45* | 12µM* | ?
CC(=O)Nc1ccc(C(=O)NNC(=O)c2cccc(C)c2)cc1 | 2 | 14% | 54 | 12 | 22% | 21%
Brc1ccc(C=Nc2ccc(Nc3ccccc3)cc2)s1 | 4 | 13µM* | / | -9 | ? | -6%
COc1ccc(OC)c(/C=C/C(=O)OCC(=O)Nc2nnc(-c3ccccc3)o2)c1 | / | -24% | ? | / | ? | -6%
Cc1ccc(NC(=S)NCCCN2CCOCC2)cc1C | 4 | -13% | 7 | -9 | 20% | 16%
Cc1cccc(CCNC(=O)c2cccc(NC3=NC4CS(=O)(=O)CC4S3)c2)c1 (stereo unspecified) | 2 | 15µM* | 2 | -3 | 2% | 6%
COc1ccc(S(=O)(=O)N2CCCCC2)cc1NC(=O)CN(Cc1ccco1)Cc1ccco1 | / | ? | -70* | / | 12µM* | 10µM*
Cc1cc(C)c(S(=O)(=O)N2CCCCC2)cc1N(C)S(=O)(=O)c1ccc(Cl)cc1 | -2 | ? | ? | -4 | ? | 32µM*
Cc1ccc(C(C(=O)NC2CCCCC2)N(Cc2ccco2)C(=O)Cc2c[nH]c3ccccc23)o1 (stereo unspecified) | -4 | ? | -25 | -2 | 13µM* | ?
COc1cc(C(=O)NCCC(C)C)ccc1OCc1ccc(Cl)cc1Cl | -3 | 4.7µM* | -3 | -5 | 10µM* | ?
COc1ccc(C)cc1S(=O)(=O)Nc1cccnc1 | 2 | 6.6µM* | 65 | 9 | 24% | 18%
CCc1cccc(NC(=O)CN(C)S(=O)(=O)c2cccc3nsnc23)c1 | -2 | ? | 27 | -3 | -3% | -22%
COc1cc(Cl)c(C)cc1NC(=O)c1cccc(OC)c1OC | 30* | ? | -24 | 49 | ? | ?
CCCN1C(=O)/C(=C2\SC(N3CCCCC3)=NC2=O)c2ccccc21 | 46* | ? | -25 | 68* | ? | ?
Cc1cccc(C)c1NS(=O)(=O)c1cc2c3c(c1)CC(=O)N3CCC2 | -4 | ? | -65* | -12 | 9.3µM* | -11%
CC(=O)c1ccc(NC(=O)CN2CCCC2)cc1 | 27* | ? | 105 | 28* | 33% | 29%
COc1ccc2[nH]cc(C(=O)CN3CCN(C/C=C/c4ccccc4)CC3)c2c1 | 2 | 10µM* | 30 | 5 | 12µM* | /
CN(C)CCN(C(=O)c1ccc2ccccc2c1)c1nc2ccc(Br)cc2s1 | 16* | ? | 0 | 44 | -10% | 9%
